From the supplement of paper PMC12669032
A number with no mark means an inactive call.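 Rule for the calls: active = AUC reduced over 20% with Padj below 0.05 in at least 2 of 3 replicates; inactive = otherwise.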

Columns and labels:
Test in all cases: growth AUC relative to DMSO control (median of replicates) (fraction); higher = more growth (less inhibition), active = hit call of the paper
Details in all cases: 20 µM; 24 h
Akkermansia muciniphila = test system: Akkermansia muciniphila
In short: (§1)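 Gut bacterial monocultures were grown anaerobically at 37 °C in mGAM, starting at OD600 0.05, with 20 µM compound (1% DMSO) in round-bottom 96-well plates under pierced gas-permeable seals. OD600 was read hourly for 24 h. Area under the growth curve (minimum OD set to 0) was normalised to the plate median of DMSO controls, or to row and column medians on the industrial chemical plate. The value is the median of three biological replicates grown on separate days.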

Bacteroides caccae = test system: Bacteroides caccae
In short: as §1

Bacteroides clarus = test system: Bacteroides clarus
In short: as §1

Bacteroides dorei = test system: Bacteroides dorei
In short: as §1

Bacteroides stercoris = test system: Bacteroides stercoris
In short: as §1

[1] = test system: Bacteroides thetaiotaomicron
In short: as §1

Bacteroides uniformis = test system: Bacteroides uniformis
In short: as §1

[2] = test system: Bifidobacterium longum subsp. longum
In short: as §1

Clostridium difficile = test system: Clostridium difficile
In short: as §1

Collinsella aerofaciens = test system: Collinsella aerofaciens
In short: as §1

Coprococcus comes = test system: Coprococcus comes
In short: as §1

Escherichia coli ED1a = test system: Escherichia coli ED1a
In short: as §1

Escherichia coli IAI1 = test system: Escherichia coli IAI1
In short: as §1

Eubacterium rectale = test system: Eubacterium rectale
In short: as §1

[3] = test system: Fusobacterium nucleatum subsp. animalis
In short: as §1

Lactobacillus gasseri = test system: Lactobacillus gasseri
In short: as §1

Lactobacillus paracasei = test system: Lactobacillus paracasei
In short: as §1

Odoribacter splanchnicus = test system: Odoribacter splanchnicus
In short: as §1

[4] = test system: Parabacteroides distasonis
In short: as §1

Parabacteroides merdae = test system: Parabacteroides merdae
In short: as §1

Row | SMILES | growth AUC (Akkermansia muciniphila) | growth AUC (Bacteroides caccae) | growth AUC (Bacteroides clarus) | growth AUC (Bacteroides dorei) | growth AUC (Bacteroides stercoris) | growth AUC [1] | growth AUC (Bacteroides uniformis) | growth AUC [2] | growth AUC (Clostridium difficile) | growth AUC (Collinsella aerofaciens) | growth AUC (Coprococcus comes) | growth AUC (Escherichia coli ED1a) | growth AUC (Escherichia coli IAI1) | growth AUC (Eubacterium rectale) | growth AUC [3] | growth AUC (Lactobacillus gasseri) | growth AUC (Lactobacillus paracasei) | growth AUC (Odoribacter splanchnicus) | growth AUC [4] | growth AUC (Parabacteroides merdae)
1 | COc1nc(OC)nc(C(=O)c2cccc(F)c2N(C)S(=O)(=O)C(F)F)n1 | 0.993 | 1 | 1 | 1 | 1.07 | 1.01 | 1.03 | 1.03 | 1.04 | 1.04 | 1.03 | 0.999 | 0.986 | 1.18 | 1.05 | 1.02 | 0.977 | 0.892 | 1.03 | 0.927
2 | N#Cc1c(N)nc(NC2CC2)nc1N | 0.971 | 1.03 | 0.972 | 1.02 | 0.984 | 1.01 | 0.987 | 0.899 | 1.06 | 1.05 | 1.01 | 0.991 | 0.992 | 0.935 | 0.994 | 0.939 | 0.972 | 1.01 | 1.02 | 1
3 | NC(=O)c1c(Cl)cccc1Cl | 0.966 | 0.94 | 1 | 1.01 | 1.06 | 0.998 | 0.978 | 1 | 0.98 | 0.974 | 0.984 | 1.01 | 0.983 | 1.09 | 1.1 | 0.917 | 1.03 | 1.07 | 0.99 | 0.996
4 | CCNc1nc(NC(C)CC)nc(OC)n1 (stereo not given) | 1.08 | 1.02 | 1 | 1.02 | 1.29 | 0.977 | 0.979 | 0.986 | 1.03 | 1.13 | 1.02 | 0.992 | 0.994 | 0.961 | 1.05 | 1.11 | 1.12 | 1 | 0.996 | 1.02
5 | CCOC(=O)C1CC(=O)C(=C(O)C2CC2)C(=O)C1 (stereo not given) | 1.01 | 1.03 | 0.965 | 0.979 | 0.982 | 1 | 0.972 | 1.03 | 1.01 | 0.986 | 1.02 | 0.972 | 1.01 | 0.961 | 1.01 | 1.01 | 0.937 | 0.976 | 0.984 | 1.03
6 | CCCCCCCC/C=C\CCCCCCCC(N)=O | 0.936 | 0.999 | 0.991 | 0.977 | 0.875 | 0.982 | 0.998 | 0.849 | 1.01 | 0.857 | 0.869 | 0.991 | 0.953 | 1.14 | 1.02 | 0.962 | 1.02 | 1.04 | 0.96 | 0.955
7 | CC[N+](CC)(CC(=O)Nc1c(C)cccc1C)Cc1ccccc1.O=C([O-])c1ccccc1 | 1.24 | 0.992 | 1.05 | 1.04 | 1.11 | 0.999 | 0.993 | 0.98 | 1.04 | 1 | 1.04 | 1.01 | 1.04 | 1.14 | 1.02 | 0.967 | 1.05 | 0.995 | 1.06 | 1.05
8 | CC(C)N(C(=O)CS(=O)(=O)[O-])c1ccccc1.[Na+] | 1.01 | 1.02 | 1.02 | 1.04 | 0.909 | 0.955 | 1.05 | 1.29 | 1.06 | 0.967 | 0.982 | 0.978 | 0.988 | 1.07 | 1.09 | 0.948 | 1 | 0.981 | 0.96 | 1
9 | COC(=O)c1c(Cl)ccc(Cl)c1OC | 1.02 | 1 | 1.01 | 1.04 | 0.942 | 1.02 | 1 | 1.04 | 1.04 | 1.04 | 1.04 | 1.04 | 1.03 | 0.969 | 0.968 | 0.979 | 0.921 | 1.04 | 1.05 | 1.01
10 | COc1cc(OC)nc(NC(=O)NS(=O)(=O)Nc2ccccc2C(=O)C2CC2)n1 | 0.985 | 0.988 | 0.943 | 0.963 | 0.983 | 0.961 | 0.915 | 0.961 | 1.01 | 0.997 | 0.952 | 1 | 0.978 | 0.807 | 0.97 | 1.07 | 1.01 | 0.963 | 0.964 | 0.913
11 | CC(C)C(O)(c1ccc(OC(F)(F)F)cc1)c1cncnc1 (stereo not given) | 0.853 | 1 | 0.938 | 0.991 | 1.22 | 0.939 | 0.972 | 1.03 | 0.985 | 1.03 | 1.01 | 0.981 | 0.961 | 0.994 | 0.926 | 1.05 | 1.02 | 0.938 | 0.959 | 0.588 (active)
12 | CCCC(C)(C)C(=O)Nc1ccc(Cl)cc1 | 0.942 | 1 | 1.01 | 1.02 | 1.01 | 0.946 | 0.955 | 0.98 | 0.999 | 1.02 | 0.978 | 0.973 | 1.01 | 0.958 | 0.938 | 1.1 | 0.989 | 0.958 | 0.928 | 0.949
13 | CC(C)(CO)C(O)(CCc1ccc(Cl)cc1)Cn1cncn1 (stereo not given) | 1.01 | 0.955 | 0.998 | 0.967 | 1.01 | 0.969 | 0.994 | 0.967 | 0.991 | 0.991 | 0.989 | 1.03 | 0.999 | 1.1 | 1 | 0.88 | 1.04 | 0.979 | 0.88 | 0.985
14 | N#Cc1ccccc1NC(=O)c1snc(Cl)c1Cl | 1.07 | 0.956 | 0.982 | 1.01 | 1.15 | 1 | 0.974 | 0.9 | 0.944 | 1.05 | 0.967 | 0.993 | 0.995 | 1.04 | 1.09 | 1 | 1.01 | 1.01 | 1 | 1.02
15 | CCNc1nc(N)nc(Cl)n1 | 0.954 | 1.01 | 1.02 | 1.01 | 1.12 | 1.03 | 1.02 | 1 | 1.03 | 0.996 | 0.995 | 1 | 1 | 1.02 | 1.04 | 0.933 | 0.891 | 1.02 | 1.02 | 1.02
16 | CC1COc2ccccc2N1C(=O)C(Cl)Cl (stereo not given) | 0.721 | 0.953 | 0.958 | 0.876 | 0.945 | 0.903 | 0.985 | 1.03 | 0.875 | 0.89 | 0.887 | 0.985 | 0.973 | 0.989 | 0.688 | 0.903 | 1.11 | 0.979 | 0.931 | 0.95
17 | CC(C)(c1ccc(O)cc1)c1ccc(O)cc1 | 1.01 | 1.07 | 1.04 | 1.01 | 1.14 | 1.02 | 1.06 | 1.06 | 1.08 | 1.03 | 1.01 | 0.994 | 0.989 | 1.04 | 1.1 | 1 | 1.04 | 1.07 | 1.38 | 1.07
